Reference: paper PMC7819943, “Rice protein-binding microarrays: a tool to detect cis-acting elements near promoter regions in rice”
The full ranking holds about 39,000 sequences; the median of “fluorescence intensity (a.u.)” is about 4,300, and the highest 2% start at about 39,000. Only a selection was taken, and the highest values are over-represented in it overall.

target: T1, OsSMF1 (Oryza sativa, UniProt Q6ZLB0 1-436); test: protein-binding microarray (RPBM); PBS, 2% BSA, 51.3 ng/ul salmon testes DNA, 50 uM zinc acetate, 200 nM TF, 25 C, 1 h; high values mean tight binding; conditions: protein: recombinant; tags: N-terminal polyhistidine and DsRed monomer fusion (pET32a); chain copies: 2; label: CyDye5-dUTP incorporated in the synthesized complementary strand; 3' TTTTT single-stranded linker to array surface; dsDNA, one strand shown
T1 sequence: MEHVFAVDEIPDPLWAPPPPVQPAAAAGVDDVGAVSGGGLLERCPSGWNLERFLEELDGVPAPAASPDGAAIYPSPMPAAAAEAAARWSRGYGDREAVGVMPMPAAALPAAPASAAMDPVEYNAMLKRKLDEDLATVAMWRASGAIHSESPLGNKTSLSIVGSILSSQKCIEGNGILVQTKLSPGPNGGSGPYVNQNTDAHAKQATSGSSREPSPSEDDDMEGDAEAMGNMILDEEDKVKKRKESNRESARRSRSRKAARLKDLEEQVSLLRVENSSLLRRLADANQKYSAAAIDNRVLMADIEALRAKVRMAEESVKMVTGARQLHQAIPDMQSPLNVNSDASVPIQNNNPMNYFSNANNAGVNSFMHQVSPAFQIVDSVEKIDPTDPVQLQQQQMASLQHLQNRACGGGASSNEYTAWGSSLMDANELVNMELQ
Outline: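 Polyhistidine-tagged DsRed fusions of transcription factors, joined at the N-terminus, were expressed in E. coli BL21-CodonPlus and isolated on Ni–NTA. They were incubated at 200 nM for 1 h at 25 °C on a custom Agilent array, double-stranded and BSA-blocked, in PBS with 2% BSA, salmon testes DNA and 50 µM zinc acetate. The binding signal is per-feature fluorescence intensity (arbitrary units) read on an Axon 4000B scanner after washing.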

Compared with “AATTGCTATGGTTACACCCGGCCGAAGCAAAGTCACCACTCGGAGTCACCTAGTGCAG”, “ACGACACTACCAATTGTTTGGCCTTCAATCCAAACTAGCACGGAGTCACCTAGTGCAG” is lower in binding signal: 3520 fluorescence intensity (a.u.) for the first, 3500 fluorescence intensity (a.u.) for the second.

Compared with “GCAGCTGAAGTGGACCTGTCAGCAAGTAAAGCCAAGAGGCCGGAGTCACCTAGTGCAG”, “TCCAAGAAAGTGACCAAGCAAATGACGCAAGTGGTGCACGCGGAGTCACCTAGTGCAG” is higher in binding signal: 3470 fluorescence intensity (a.u.) for the first, 40200 fluorescence intensity (a.u.) for the second.

Compared with “GCAAAAGCATCTTGGAGGAGATACAGTCAGCTGGCAATCCCGGAGTCACCTAGTGCAG”, “CCACCACGCTTTCCCCGCGCGATGACTCCGCCGCCGCGCCCGGAGTCACCTAGTGCAG” is higher in binding signal: 4160 fluorescence intensity (a.u.) for the first, 5400 fluorescence intensity (a.u.) for the second.

Going from “CCCACGTGAGTAAGCTCCTCCCTGCTGGTTTGATTCCCTTCGGAGTCACCTAGTGCAG” to “GTGTAAAAGTTTTGACGTGTCACATCGGATATACGGACACCGGAGTCACCTAGTGCAG”, the binding signal rises from 4650 fluorescence intensity (a.u.) to 15300 fluorescence intensity (a.u.).

Going from “CAAAAGTTTTGACGTGTCACATCGGATATACGGACACACACGGAGTCACCTAGTGCAG” to “TTGGGGAAAAGTTTTGAGTTTGATTGTCACATCGGATATACGGAGTCACCTAGTGCAG”, the binding signal rises from 10800 fluorescence intensity (a.u.) to 53000 fluorescence intensity (a.u.).

First: TTCCATCCAGAGTGCGTCACGAACGCGCCAGTCGCCCGGTCGGAGTCACCTAGTGCAG
Second: AGCTCACCGCATTGTAAAGGCCCTTACTAATCTTAGCAAGCGGAGTCACCTAGTGCAG
The binding signal of the first is lower: 3990 fluorescence intensity (a.u.) for the first, 40300 fluorescence intensity (a.u.) for the second.

Going from “ATAACCGCCCTAATTTACTTTAGCATACGTGGAGTACAAGCGGAGTCACCTAGTGCAG” to “AAAGAACGCAGCCTTAGAAGGAGACAGCTCATGGAGCAAGCGGAGTCACCTAGTGCAG”, the binding signal falls from 6900 fluorescence intensity (a.u.) to 5000 fluorescence intensity (a.u.).

Compared with “AAATCACACCCACGCTCGTGCCCATTGGGTCGGGTATCCGCGGAGTCACCTAGTGCAG”, “GAGAATTTGCTACTAATTGACTTACCAATTTGGAATTTACCGGAGTCACCTAGTGCAG” is higher in binding signal: 3550 fluorescence intensity (a.u.) for the first, 46100 fluorescence intensity (a.u.) for the second.

Compared with “TTAAGGTGTGTTTAGTTCCACGTCAAAATTAGAAGTTTGACGGAGTCACCTAGTGCAG”, “CCACGCTAAAATTGGAAGTTTGACTAAAATTAGAAGTTTACGGAGTCACCTAGTGCAG” is higher in binding signal: 7090 fluorescence intensity (a.u.) for the first, 60200 fluorescence intensity (a.u.) for the second.

Compared with “ATGTTTAGTTCCACGTCAAAATTGGAAGTTTGAAGAAATTCGGAGTCACCTAGTGCAG”, “GGAAGGAGACTGCTTGGTCACTAATTTAATCTGCTACTACCGGAGTCACCTAGTGCAG” is lower in binding signal: 3980 fluorescence intensity (a.u.) for the first, 3140 fluorescence intensity (a.u.) for the second.

Going from “GTATTGAGAATTGTATGACTAATCAATGTTGCCTTACTTACGGAGTCACCTAGTGCAG” to “GCCGGCGTCGCCGTCGGGGATGCACCTCGGCGCGTCCGTCCGGAGTCACCTAGTGCAG”, the binding signal falls from 5200 fluorescence intensity (a.u.) to 3550 fluorescence intensity (a.u.).

Compared with “TGTCCCCGAACCGGATCTGCCCGATGCTCGCCGTCAGCATCGGAGTCACCTAGTGCAG”, “CGTGCTCACGAAACCCGATCGATCGGTGATCTGCACCGTCCGGAGTCACCTAGTGCAG” is higher in binding signal: 4300 fluorescence intensity (a.u.) for the first, 45200 fluorescence intensity (a.u.) for the second.

First: TCCCGAAACCCGACACGCGGCACCGATCGATCGATCGATCCGGAGTCACCTAGTGCAG
Second: TATATATGGCCTTTGGTCTGCATAGCTGTCCACGTCATCACGGAGTCACCTAGTGCAG
The binding signal of the first is lower: 3240 fluorescence intensity (a.u.) for the first, 42200 fluorescence intensity (a.u.) for the second.

Going from “GCAGCATAGTTAGCTTTATATCTGTTTTACGTCATCACCACGGAGTCACCTAGTGCAG” to “ATTCTGTCTCCTTTGCCTGTCGTCACGCTGTCATCACGCTCGGAGTCACCTAGTGCAG”, the binding signal falls from 6330 fluorescence intensity (a.u.) to 4480 fluorescence intensity (a.u.).

Going from “CCGTATACATAGCTAGCTGTCTGTGATGCATGCATGGTCACGGAGTCACCTAGTGCAG” to “AAAGTCATGTCATCACGTATATATCACGTATACATATATACGGAGTCACCTAGTGCAG”, the binding signal falls from 44200 fluorescence intensity (a.u.) to 4080 fluorescence intensity (a.u.).

Compared with “ATATACATATACATATATATACACACACACGTATACATAGCGGAGTCACCTAGTGCAG”, “TTCTATTTTCGCATGTGGCATTTGTGGCTGCTTGCTAGACCGGAGTCACCTAGTGCAG” is lower in binding signal: 4840 fluorescence intensity (a.u.) for the first, 3690 fluorescence intensity (a.u.) for the second.

First: CAATATGACATTGTATATGTGAATTGAGTGTAACTTGGTTCGGAGTCACCTAGTGCAG
Second: TACGCCGTTACGTGGTATGGTGTTGTGCCATTTCAGTCGGCGGAGTCACCTAGTGCAG
The binding signal of the first is lower: 3290 fluorescence intensity (a.u.) for the first, 3500 fluorescence intensity (a.u.) for the second.

First: AGAAAATGTGGAATGACGCAAATGCCCTTCTGCCTCCTCGCGGAGTCACCTAGTGCAG
Second: GATTGCAGCCGCCGCCTGCGTCGGTCCAGTCACCATTGGCCGGAGTCACCTAGTGCAG
The binding signal of the first is lower: 5440 fluorescence intensity (a.u.) for the first, 6870 fluorescence intensity (a.u.) for the second.

Going from “ACTAAATCCTCAACCACCTCATATGTTTATGTACCATCGACGGAGTCACCTAGTGCAG” to “GCGCAAGTTCTCCACAAGCCACCTCGATCGATCTCCATTGCGGAGTCACCTAGTGCAG”, the binding signal falls from 3510 fluorescence intensity (a.u.) to 3420 fluorescence intensity (a.u.).

Compared with “GTCAGTCACCGCCCTGTGGGGCCCACCCACCCGCGCCGTCCGGAGTCACCTAGTGCAG”, “AGTTTGCTGCCCACTTCAGTAGGTTACAATACAATTATACCGGAGTCACCTAGTGCAG” is higher in binding signal: 9640 fluorescence intensity (a.u.) for the first, 65300 fluorescence intensity (a.u.) for the second.

Compared with “TTCAGATGTACAATTTTGCTGGATTACTAGTAGTTTTCTTCGGAGTCACCTAGTGCAG”, “CAACAATACAGTTATTGGTAATTACAAGCTACTAGTATACCGGAGTCACCTAGTGCAG” is higher in binding signal: 17600 fluorescence intensity (a.u.) for the first, 18600 fluorescence intensity (a.u.) for the second.
